# Results published in PubChem BioAssay AID652017 (The Scripps Research Institute Molecular Screening Center, 2013).
# Screen size: about 370,000 compounds; about 3,800 (1%) were called active. This excerpt belongs to a sample that is enriched for actives. A number with no mark means an inactive call. Rule as the data show it: active = activation above about 7.8%; inactive = the rest.
# Assay: SMARCA2 (BRM) function activators, primary screen, cell-based, luminescence, high throughput (AID 652017);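 also: 0% = vehicle wells and 100% = reference activator wells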
# Conditions: MG213 cells, MMTV-luciferase reporter, dexamethasone, overnight; at 9.1 µM; active compounds read high
row,SMILES,activation
1,O=C(Nc1cccc(Cl)c1)c1cncn1-c1ccc(F)cc1,-2.14%
2,CN(C)c1ccc(NC(=O)NC2CCCCN(Cc3ccc(Cl)cc3)C2=O)cc1 (stereo not given),-1.53%
3,N#Cc1c(/N=C/N2CCCC2)oc(-c2ccccc2)c1-c1ccccc1,1.32%
4,Cc1ccc(/C=N/NC(=O)c2sccc2OCc2ccc(F)cc2)cc1,3.74%
5,CCOC(=O)C1=C(C)NC2=C(C(=O)CC(C)(C)C2)C1c1ccc2c(c1)OCO2 (stereo not given),-5.79%
6,O=C1C2CCCN2C(=O)N1CCCCN1CCN(c2cccc(C(F)(F)F)c2)CC1 (stereo not given),2.48%
7,CCOC(=O)c1ccccc1NC(=O)c1c(N)n(C)c(=O)[nH]c1=O,-0.83%
8,CC1CCN(c2ccc(-c3ccc(NC(=O)c4ccco4)cc3)nn2)CC1,3.83%
9,CN(CC(=O)Nc1cccc(F)c1)C(=O)C1CSC2(C)CCC(=O)N12 (stereo not given),-0.29%
10,CCN(CC)CCNC(=O)c1sc2ncn(CC(=O)Nc3ccc(C)c(Cl)c3)c(=O)c2c1C,7.84% (active)
11,COc1cccc(CNC(=O)[C@H]2CCCN2C(=O)[C@H]2CCCN2C(=O)c2ccc(F)cc2)c1,-5.59%
12,O=C(Nc1ccccn1)C1CCN(S(=O)(=O)c2ccc3c(c2)OCCO3)CC1,-2.23%
13,COc1ccc(CN2CCOC2=O)cc1OC,-2.13%
14,Cc1cccc(C)c1NC(=O)c1ccc(CN2CCc3ccccc3C2)cc1,-1.14%
15,S=C(NCCCc1cnc[nH]1)NCCCN(Cc1ccc(Cl)c(Cl)c1)c1ccc(Br)cn1,-3.8%
16,O=C(NCC1COc2ccccc2O1)c1ccc(NC(=O)c2cc(F)ccc2F)cc1 (stereo not given),-5.67%
17,COc1ccccc1CNS(=O)(=O)c1c(C)[nH]c(C)c1C(=O)N1CCCCC1,3.15%
18,CCc1cc(C(c2ccccc2OC)N2CCOCC2)c(NC(=O)c2ccccc2)s1 (stereo not given),-0.4%
19,Cc1ccc(Cn2cc(CN3[C@@H](CC(C)C)COc4ccc(Cl)cc4S3(=O)=O)nn2)cc1,0.91%
20,C=CCN1C(=O)[C@@H](CC(=O)NCC2CCCCC2)[C@]2(C(=O)OC)CCCCC=C12,-0.86%
21,C=CCN(C)CC#Cc1ccccc1,0.78%
22,O=C(O)c1ccccc1-c1ccccc1C(=O)NCCc1ccccc1,1.35%
23,COc1ccc(Cn2ccc3ccc(-c4ccc5ccn(Cc6ccccc6C)c5c4)cc32)cc1,-1.41%

row,SMILES,activation
1,C[C@]1(C(=O)NCCc2c[nH]c3ccccc23)C=C[C@@H](Cc2ccccc2)N1C(=O)c1ccccc1,1.41%
2,C1=C(CCNc2ncnc3c2cnn3-c2ccccc2)CCCC1,10.2% (active)
3,COC(=O)[C@H](C(C)C)N1CCc2nnn(Cc3ccc(C)cc3)c2-c2ccccc2S1(=O)=O,-3.89%
4,O=CNc1cc(-c2ccc(C(=O)N3CCOCC3)cc2)cn2c(-c3ccc(F)cc3)cnc12,-2.13%
5,COc1ccc(S(=O)(=O)NC(=O)C2(C)CCN2C(=O)c2ccccc2CCc2ccccc2)cc1 (stereo not given),-0.47%
6,O=C(CCCCO)c1ccc(O)c(Cl)c1,-1.51%
7,CC(=O)Oc1ccc(C(=O)Nc2nccs2)cc1,9.12% (active)
8,CCOC(=O)N1CCN(C(=O)C[C@@H]2C(=O)N(CCc3ccc(Cl)cc3)C3=CCCC[C@]32C(=O)OCC)CC1,-1.86%
9,CC(C)CNS(=O)(=O)CC1NCCc2ccccc21 (stereo not given),-3.17%
10,COC(=O)[C@H](CC(C)C)NS(=O)(=O)c1c(F)cccc1F,-3.1%
11,COC(=O)c1cccc(Cn2ccc3ccc(-c4ccc5ccn(C(=O)c6ccccc6C)c5c4)cc32)c1,-2.21%
12,Cc1ccc(NC(=O)c2cnc(SCC(=O)NCC3CCCO3)n(C)c2=O)cc1 (stereo not given),8.79% (active)
13,CC(OC(=O)CNC(=O)c1ccco1)C(=O)Nc1ccc(Cl)cn1 (stereo not given),-2.28%
14,COC(=O)Cc1nnn2c1[C@H](C)[C@@H](OC)c1cc(Br)ccc1-2,-2.14%
15,CCCC(=O)N1c2ccc(-c3csc(N)n3)cc2CC1C (stereo not given),13.2% (active)
16,O=C(Cn1ncc(N2CCCC2)c(Br)c1=O)c1ccc(Cl)cc1,9.66% (active)
17,COc1ccc(S(=O)(=O)N2CCOCC2)cc1NC(=O)Cc1coc2cc(C)ccc12,-0.89%
18,O=C(NCc1ccccc1Cl)C1CCCO1 (stereo not given),-4.52%
19,Cc1ccc(-n2cc3ccc([N+](=O)[O-])cc3n2)cc1,3.85%
20,COCOc1cccc(CN2CCC(C)(Oc3ccc(SC)cc3)C2)c1 (stereo not given),-2.3%
21,O=C1Nc2ccccc2OC1CC(=O)N1CCCCCCC1 (stereo not given),0.95%
22,CCOC(=O)[C@]12CCCC3=C1N(CCC3)C(=O)[C@@H](CC(=O)NCC13CC4CC(CC(C4)C1)C3)C2,-3%
23,Cc1ccc(-n2c(SCC(=O)Nc3ccc(S(=O)(=O)Nc4nccs4)cc3)nnc2-c2cccnc2)cc1,-5.55%

row,SMILES,activation
1,CC(=O)Nc1ccc(Nc2c3ccccc3nc3ccccc23)cc1,8.59% (active)
2,O=C(NCc1ccccn1)c1cnc2sccn2c1=O,8.52% (active)
3,Cc1ccc(C)c(NC(=O)CCS(=O)(=O)c2ccccc2)c1,0.55%
4,COc1ccc(-n2c(COc3ccc(C)cc3)nnc2SCC(=O)Nc2ccc(Oc3ccccc3)cc2)cc1,-5.92%
5,COc1ccc(-n2c(SCC(=O)Nc3ccc4c(c3)OCCO4)nnc2-c2ccc(Cl)cc2)cc1,-0.28%
6,CC(=O)c1cc(CN2CCC(n3nccc3NC(=O)c3ccccc3Cl)CC2)cs1,-2.24%
7,Clc1ccc(C(Cn2ccnc2)OCc2ccsc2Cl)c(Cl)c1 (stereo not given),-7.85%
8,CCN(CC)C(=O)CC[C@@H]1CC[C@]2(CCCN(S(=O)(=O)C3CCCCC3)C2)O1,-3.43%
9,Cc1ccc(NC(=O)c2cc(C)nn2-c2ccccc2)c(C)c1,-4.44%
10,COC(=O)[C@]12CCCCC=C1N(Cc1ccco1)C(=O)[C@H](CC(=O)NCC1CCCCC1)C2,-5.18%
11,O=c1c2c(nc3n1CCCCC3)sc1c(O)cccc12,10.3% (active)
12,COc1ccc(CN2C(=O)N3Cc4cc(OC)ccc4C3CS2(=O)=O)cc1 (stereo not given),-5.55%
13,O=C(Cn1[nH]c(=O)c2ccccc2c1=O)Nc1cccc(-c2nnc3n2CCCCC3)c1,-0.49%
14,CC(CCN1CCC(C(O)(c2ccccc2)c2ccccc2)CC1)Oc1ccc(C(F)(F)F)cc1 (stereo not given),0.64%
15,COc1cc(NC(=S)NCc2ccco2)c(OC)cc1Cl,0.64%
16,Cc1ccc(NC(=S)N2CCN(c3ncccn3)CC2)cc1C,2.65%
17,Cc1cc(Cl)ccc1C(=O)C1CCCN(C(=O)c2ccc3c(c2)OCO3)C1 (stereo not given),0.89%
18,COC(=O)c1ccc(/C=C/c2c(-c3ccc(OC)cc3)sc3ccccc23)cc1,3.05%
19,Cc1ccccc1NC(=O)C1CCN(c2ncccn2)CC1,-1.72%
20,O=C1CCC(C(=O)N2CCCCO2)CN1Cc1cccc(C(F)(F)F)c1 (stereo not given),-2.44%
21,COc1cccc(/C=C2\CC3(OC(C)=O)CCCN2C3)c1 (stereo not given),1.54%
22,Cn1c(SCC(=O)c2ccccc2)ncc(C(=O)Nc2ccc(F)cc2)c1=O,-2.22%
23,COC(=O)C12C=C3CC(c4ccccc4)=C3C(=O)N1Cc1[nH]c3ccccc3c1C2 (stereo not given),-3.71%

row,SMILES,activation
1,CN(C)CC(=O)N[C@@H]1C[C@@H]2O[C@H](CO)CC[C@@H]2O[C@@H]1CCc1ccc(C#Cc2ccccc2)cc1,0.56%
2,CC(=O)Nc1cccc(-c2cc(NC(C)=O)c3ncc(-c4ccccc4)n3c2)c1,-12.2%
3,O=C(CSc1n[nH]c(-c2cccnc2)n1)Nc1ccnc2ccccc12,-1.59%
4,CCCCNC(=O)C[C@H]1C(=O)N(Cc2ccc(OC)cc2)C2=CCCC[C@@]21C(=O)OCC,-1.43%
5,COCC1CCN(C(=O)C2CCC(=O)N(Cc3cccc(C(F)(F)F)c3)C2)CC1 (stereo not given),13.1% (active)
6,CCCn1c(=O)c2ccccc2n2c(SCC(=O)/C(C#N)=C(\C)N)nnc12,9.35% (active)
7,O=C(OCC(=O)c1cccs1)c1ccc([N+](=O)[O-])o1,-0.97%
8,Cc1cc(C)c2nc3nc(C)cc(C)c3c(N)c2c1,22.7% (active)
9,Cc1nn(Cc2ccc(F)cc2)c(C)c1NC(=O)c1cccnc1Cl,11.7% (active)
10,COc1ccc(C(=O)NCC[N+](C)(C)C)cc1,-4.72%
11,CCCOc1ccc(-c2nc(N)n[nH]2)cc1,8.06% (active)
12,CCC(c1ccc(NC(=O)OC(C)(C)C)cc1)c1cc(OC)cc(OC)c1 (stereo not given),-2.7%
13,CCc1c(C)c2ccc(OC3CCCCC3=O)cc2oc1=O (stereo not given),13.8% (active)
14,COc1ccccc1C1=Nc2cccc3cccc(c23)N1,8.11% (active)
15,COc1cccc(CSc2nnc(-c3cccnc3)n2Cc2ccccc2)c1,-3.94%
16,CCS(=O)(=O)Nc1cc(C(=O)OC)ccc1C(=O)OC,-0.18%
17,COC(=O)C1CN(Cc2cn(Cc3ccc(F)cc3)nn2)CCS(=O)(=O)N1Cc1ccc(Cl)cc1 (stereo not given),-3.03%
18,O=C1Nc2ccccc2-n2nnnc2C1N1CCN(c2cccc(C(F)(F)F)n2)CC1 (stereo not given),3.09%
19,CCCCN(CC)C(=S)Nc1ccc2nc3n(c(=O)c2c1)CCCCC3,-4.18%
20,Cc1nn(C(C)(C)C)c(OC(=O)CC(C)C)c1S(=O)(=O)c1ccccc1,-0.75%
21,Cc1ccc(-c2c(C)n([O-])c3c([n+]2=O)CCC3)cc1,14.5% (active)
